PubChem BioAssay (EPA / NIEHS)
“And” between values parts separate entries of the source, which are not always exact repeats. Equal entries are not always repeated. The source holds several records for some structures; these can differ, active in one and inactive in another. The source made the active and inactive calls. How the source made its calls: active means hit-call score of the fitted dose curve at least 0.9, where 1 is the maximum; inactive means score below 0.9.

Legend:
[1] = read-out: TIMP metallopeptidase inhibitor 2 (TIMP2), TIMP2 (gene 7077); experiment: BSK_KF3CT_TIMP2: BioMAP Diversity Plus: KF3CT Assay for TIMP metallopeptidase inhibitor 2 (TIMP2) Biomarker Activity (AID 2283071); conditions: primary human keratinocytes with fibroblasts; actives raise or lower the signal
How it was run: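 Chemicals were dosed onto human skin primary co-cultures of keratinocytes and foreskin fibroblasts, and TIMP-2 was measured by ELISA after 24 hours. Activity in either direction was fitted relative to DMSO.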

[2] = read-out: Transforming growth factor beta 1 (TGFb1), TGFB1 (gene 7040); experiment: BSK_KF3CT_TGFb1: BioMAP Diversity Plus: KF3CT Assay for Transforming growth factor beta 1 (TGFb1) Biomarker Activity (AID 2283072); conditions: primary human keratinocytes with fibroblasts; actives raise or lower the signal
How it was run: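 KF3CT co-culture (keratinocytes + fibroblasts), 24 h exposure → TGF-b1 ELISA → bidirectional fit, DMSO = baseline. Parallel SRB total-protein staining (0.1% SRB, 10% TCA fixation, 560 nm) for cytotoxicity.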

[3] = read-out: C-C motif chemokine 2 (Homo sapiens) (UniProt P13500); experiment: BSK_KF3CT_MCP1: BioMAP Diversity Plus: KF3CT Assay for Monocyte Chemoattractant Protein 1 (MCP1/CCL2) Biomarker Activity (AID 2283073); conditions: primary human keratinocytes with fibroblasts; actives raise or lower the signal
How it was run: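 ELISA read-out of MCP-1, 24 h post-dose, in primary human skin keratinocytes co-cultured with fibroblasts. Parallel SRB staining monitors cytotoxicity; changes fitted both directions relative to DMSO.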

[4] = read-out: Matrix Metallopeptidase 9 (MMP9), MMP9 (gene 4318); experiment: BSK_KF3CT_MMP9: BioMAP Diversity Plus: KF3CT Assay for Matrix Metallopeptidase 9 (MMP9) Biomarker Activity (AID 2283074); conditions: primary human keratinocytes with fibroblasts; actives raise or lower the signal;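 on AC50: MMP9 protein level quantified by ELISA in the co-culture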
How it was run: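 ELISA read-out of MMP-9 at 24 h post-dosing in a co-culture of human skin keratinocytes and foreskin fibroblasts. Gain or loss of signal was fitted in both directions against DMSO.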

[5] = read-out: urokinase plasminogen activator (uPA), PLAU (gene 5328); experiment: BSK_KF3CT_uPA: BioMAP Diversity Plus: KF3CT Assay for urokinase plasminogen activator (uPA) Biomarker Activity (AID 2283075); conditions: primary human keratinocytes with fibroblasts; actives raise or lower the signal
How it was run: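 Skin co-culture (keratinocytes + foreskin fibroblasts), human primary; 24 h post-dose; uPA by ELISA; gain/loss fit vs DMSO baseline.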

CD40, CD40 (gene 958) [6] = experiment: BSK_LPS_CD40: BioMAP Diversity Plus: LPS Assay for CD40 Biomarker Activity (AID 2283076); conditions: primary human HUVEC with PBMC; actives raise or lower the signal
How it was run: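 In the LPS system of human endothelial cells with peripheral blood mononuclear cells, CD40 levels were read by ELISA 24 h post-treatment. Signal changes in either direction were fitted against the DMSO baseline, with parallel SRB protein staining.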

[7] = read-out: Interleukin-8 (IL8), CXCL8 (gene 3576); experiment: BSK_LPS_IL8: BioMAP Diversity Plus: LPS Assay for Interleukin-8 (IL8) Biomarker Activity (AID 2283078); conditions: primary human HUVEC with PBMC; actives raise or lower the signal
How it was run: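 ELISA read-out of IL-8 after 24 h chemical treatment of LPS-activated endothelial/PBMC human primary co-cultures. Changes either up or down relative to DMSO; overt cytotoxicity checked by sulforhodamine B staining in parallel wells.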

[8] = BSK_LPS_SRB: Viability Assessment in the BioMAP Diversity Plus: LPS Assay (AID 2283079); conditions: primary human HUVEC with PBMC;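 further: total protein by sulforhodamine B absorbance as a cytotoxicity measure; measured one day after compound addition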
How it was run: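 SRB viability endpoint: cells fixed with 10% TCA, stained with 0.1% SRB, read at 560 nm, 24 h post-dose. HUVEC/PBMC co-culture; signal change in either direction scored relative to DMSO.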

[9] = read-out: Interleukin-1 alpha (IL1a), IL1A (gene 3552); experiment: BSK_LPS_IL1a: BioMAP Diversity Plus: LPS Assay for Interleukin-1 alpha (IL1a) Biomarker Activity (AID 2283080); conditions: primary human HUVEC with PBMC; actives raise or lower the signal
How it was run: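 Readout is IL-1a level by ELISA, 24 h post-dose, fitted as gain or loss relative to DMSO. System: LPS-activated human primary co-culture of vascular endothelium and peripheral blood mononuclear cells, with parallel SRB total-protein cytotoxicity.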

[10] = read-out: Monocyte Chemoattractant Protein-1 (MCP1), CCL2 (gene 6347); experiment: BSK_LPS_MCP1: BioMAP Diversity Plus: LPS Assay for Monocyte Chemoattractant Protein-1 (MCP1) Biomarker Activity (AID 2283081); conditions: primary human HUVEC with PBMC; actives raise or lower the signal;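 on AC50: secreted MCP-1 protein quantified by ELISA in culture supernatant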
How it was run: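 Secreted MCP-1 read by ELISA at 24 h post-dosing in an LPS-activated co-culture of endothelial cells with peripheral blood mononuclear cells. Fits run in both directions, DMSO as baseline; parallel SRB staining tracks overt cytotoxicity.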

[11] = BSK_LPS_PGE2: BioMAP Diversity Plus: LPS Assay for Prostaglandin E2 (PGE2) Biomarker Activity (AID 2283082); conditions: primary human HUVEC with PBMC; actives raise or lower the signal;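 on AC50: secreted prostaglandin E2 measured by ELISA in LPS-stimulated co-culture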
How it was run: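 Compounds were added to the LPS co-culture of endothelium and PBMC, and PGE2 was measured by ELISA after 24 h. Responses in either direction were fitted with DMSO as baseline.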

[12] = read-out: Macrophage colony-stimulating factor (MCSF), CSF1 (gene 1435); experiment: BSK_LPS_MCSF: BioMAP Diversity Plus: LPS Assay for Macrophage colony-stimulating factor (MCSF) Biomarker Activity (AID 2283083); conditions: primary human HUVEC with PBMC; actives raise or lower the signal
How it was run: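 Bidirectional fitting against DMSO was applied to M-CSF levels read by ELISA at 24 h post-dose. The system pairs human umbilical vein endothelium with peripheral blood mononuclear cells; parallel SRB staining tracked cytotoxicity.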

[13] = read-out: Tissue Factor, F3 (gene 2152); experiment: BSK_LPS_TissueFactor: BioMAP Diversity Plus: LPS Assay for Tissue Factor Biomarker Activity (AID 2283084); conditions: primary human HUVEC with PBMC; actives raise or lower the signal
How it was run: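 Compound was added to an endothelial cell/PBMC co-culture, and after 24 h tissue factor (CD142) was read by ELISA. Gain or loss of signal was fitted against a DMSO baseline, and parallel SRB staining (560 nm) tracked overt cytotoxicity.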

[14] = read-out: Tumor necrosis factor (Homo sapiens) (UniProt P01375); experiment: BSK_LPS_TNFa: BioMAP Diversity Plus: LPS Assay for Tumour Necrosis Factor alpha (TNFa) Biomarker Activity (AID 2283085); conditions: primary human HUVEC with PBMC; actives raise or lower the signal;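 on AC50: TNFa protein level quantified by ELISA in the co-culture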
How it was run: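 Cells (umbilical vein endothelium plus peripheral blood mononuclear cells) were dosed with chemical, incubated 24 h, then TNFa was quantified by ELISA; values derive from bidirectional fitting with DMSO as baseline.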

[15] = read-out: Vascular cell adhesion molecule 1 (VCAM1), VCAM1 (gene 7412); experiment: BSK_LPS_VCAM1: BioMAP Diversity Plus: LPS Assay for Vascular cell adhesion molecule 1 (VCAM1) Biomarker Activity (AID 2283086); conditions: primary human HUVEC with PBMC; actives raise or lower the signal
How it was run: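 Cells are dosed in an LPS-stimulated endothelial/mononuclear co-culture and, after 24 h, VCAM-1 is quantified by ELISA. Activity in either direction is fitted relative to the DMSO negative control.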

CD38, CD38 (gene 952) = experiment: BSK_SAg_CD38: BioMAP Diversity Plus: SAg Assay for CD38 Biomarker Activity (AID 2283087); conditions: primary human HUVEC with PBMC; actives raise or lower the signal
How it was run: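 CD38 quantified by ELISA (fluorescence) in a superantigen-activated endothelial cell–PBMC co-culture at 24 h post-dose. Activity fitted in both directions relative to DMSO; parallel SRB and Alamar Blue cytotoxicity read-outs.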

CD40, CD40 (gene 958) [16] = experiment: BSK_SAg_CD40: BioMAP Diversity Plus: SAg Assay for CD40 Biomarker Activity (AID 2283088); conditions: primary human HUVEC with PBMC; actives raise or lower the signal
How it was run: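 CD40 is measured by fluorescence ELISA in an endothelial/PBMC primary human co-culture at 24 h post-dose. Fitting is bidirectional, DMSO baseline. Parallel SRB staining (560 nm) flags cytotoxicity.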

CD69, CD69 (gene 969) = experiment: BSK_SAg_CD69: BioMAP Diversity Plus: SAg Assay for CD69 Biomarker Activity (AID 2283089); conditions: primary human HUVEC with PBMC; actives raise or lower the signal
How it was run: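 Primary human vascular co-culture (umbilical vein endothelium with peripheral blood mononuclear cells) exposed to test chemical for 24 h. CD69 levels quantified by fluorescence ELISA; DMSO served as negative control for bidirectional fitting.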

[17] = read-out: Monocyte Chemoattractant Protein-1 (MCP1), CCL2 (gene 6347); experiment: BSK_SAg_MCP1: BioMAP Diversity Plus: SAg Assay for Monocyte Chemoattractant Protein-1 (MCP1) Biomarker Activity (AID 2283090); conditions: primary human HUVEC with PBMC; actives raise or lower the signal
How it was run: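 Values derive from bidirectional fitting of ELISA-measured MCP1 against DMSO controls. Readings were taken 24 h after dosing human vascular endothelial cells co-cultured with peripheral blood mononuclear cells under superantigen stimulation.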

[18] = read-out: E-selectin (Homo sapiens) (UniProt P16581); experiment: BSK_LPS_Eselectin: BioMAP Diversity Plus: LPS Assay for Eselectin Biomarker Activity (AID 2283077); conditions: primary human HUVEC with PBMC; actives raise or lower the signal
How it was run: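 E-selectin ELISA on LPS-stimulated endothelial cell/PBMC co-cultures, read 24 h post-treatment; gains and losses fitted against DMSO. Parallel SRB staining (0.1% SRB after 10% TCA fixation, 560 nm) flags overt cytotoxicity.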

Measured: AC50

Chain of Tumor necrosis factor (Homo sapiens) (P01375 whole entry, looked up): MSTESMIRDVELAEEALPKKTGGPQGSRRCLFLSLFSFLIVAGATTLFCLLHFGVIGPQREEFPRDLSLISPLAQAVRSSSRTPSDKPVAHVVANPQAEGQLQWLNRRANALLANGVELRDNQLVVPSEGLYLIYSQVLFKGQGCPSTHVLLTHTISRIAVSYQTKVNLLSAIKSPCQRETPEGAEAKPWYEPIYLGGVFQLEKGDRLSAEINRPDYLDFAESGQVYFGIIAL
Chain of E-selectin (Homo sapiens) (P16581 whole entry, looked up): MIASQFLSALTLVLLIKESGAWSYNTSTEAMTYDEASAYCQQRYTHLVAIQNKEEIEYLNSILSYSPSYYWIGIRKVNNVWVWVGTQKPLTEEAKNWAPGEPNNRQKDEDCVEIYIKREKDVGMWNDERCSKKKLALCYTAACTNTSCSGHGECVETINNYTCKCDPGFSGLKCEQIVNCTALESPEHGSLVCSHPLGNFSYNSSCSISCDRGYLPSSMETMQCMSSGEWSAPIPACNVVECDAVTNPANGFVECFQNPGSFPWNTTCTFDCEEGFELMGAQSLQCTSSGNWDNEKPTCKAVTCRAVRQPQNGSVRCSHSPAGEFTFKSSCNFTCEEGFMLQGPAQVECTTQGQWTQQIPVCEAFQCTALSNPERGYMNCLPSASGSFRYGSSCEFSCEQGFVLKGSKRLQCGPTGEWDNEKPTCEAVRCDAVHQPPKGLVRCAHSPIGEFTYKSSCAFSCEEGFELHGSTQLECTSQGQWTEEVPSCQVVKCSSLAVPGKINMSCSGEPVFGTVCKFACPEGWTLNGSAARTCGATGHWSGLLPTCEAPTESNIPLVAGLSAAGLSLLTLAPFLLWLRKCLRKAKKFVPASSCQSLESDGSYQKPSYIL

Cc1cccc(C)c1N
not listed: [18]
inactive: all other assays above

C=CC(N)=O
not listed: [13]
inactive: all other assays above

Clc1ccc(Cl)cc1
not listed: [13] | [18]
inactive: all other assays above

C=CC(=O)NCNC(=O)C=C
not listed: [5] | CD69, CD69 (gene 969)
inactive: all other assays above

Oc1c(Cl)c(Cl)c(Cl)c(Cl)c1Cl
active: [1] 2.02 µM and 17.3 µM | [2] 15 µM | [3] 10.8 µM | [4] 6.97 µM and 6.46 µM | CD40, CD40 (gene 958) [6] 10.2 µM and 15.2 µM | [7] 33.1 µM | [8] 15.1 µM and 26.4 µM | [9] 34.4 µM | [10] 2.92 µM and 30.4 µM | [11] 4.98 µM | [12] 10.2 µM and 25.5 µM | [14] 20 µM | [15] 10.2 µM and 14.6 µM | CD38, CD38 (gene 952) 27.7 µM | CD40, CD40 (gene 958) [16] 10.2 µM and 24.1 µM | [17] 10.2 µM and 33.6 µM
inactive: [2] | [3] | [7] | [9] | [11] | [14]
